Activity calls are given as the source filed them.

Experiment [1] can be described thus: binders of probe aFSTL3 on microarray, primary screen, stem cell growth factor project, biochemical, small-molecule microarray, fluorescence 635/667 (AID 1064).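 Also: measures binding of the biotinylated anti-FSTL3 antibody to printed compounds.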 The settings on record: higher = more signal.
A short description of experiment [2]: binders from COS7 lysate, DM2A8 probe, primary screen, torsin A project, cell lysate, small-molecule microarray, fluorescence 635/667 (AID 1065). The note with it: higher = more signal, COS7 lysate expressing mutant human TOR1A.
A short description of experiment [3]: binders of probe aFGF2 on microarray, primary screen, stem cell growth factor project, biochemical, small-molecule microarray, fluorescence 635/667 (AID 1067).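 Also: measures binding of biotinylated aFGF2 protein to printed compounds on slides; z-score merges feature fluorescence and signal-to-noise across triplicate slides.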 The settings on record: higher = more signal.
Experiment [4] can be described thus: binders of probe aFGF10 on microarray, primary screen, stem cell growth factor project, biochemical, small-molecule microarray, fluorescence 635/667 (AID 1071).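 Also: score merges 667 nm spot intensity and signal to noise from triplicate slides.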 The note with it: higher = more signal.
Experiment [5] deals with Neurogenic locus notch homolog protein 2 (Homo sapiens) (UniProt Q04721). The experiment in a line: Notch2 binders on small-molecule microarrays, primary screen, biochemical, small-molecule microarray, 635 nm fluorescence, stem cell growth factors (AID 1073). The note with it: Notch2 binding, higher = more signal.
For experiment [6], the target named is Pro-neuregulin-1, membrane-bound isoform (Homo sapiens) (UniProt Q02297). Briefly: NRG1 binders on small-molecule microarrays, primary screen, psychiatric disease protein project, biochemical, small-molecule microarray, fluorescence 635/667 (AID 1075).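 Also: score combines 667 nm spot fluorescence with signal to noise.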 The settings on record: NRG1 binding, 635 nm fluorescence, higher = more signal.
In experiment [7] the test system is Neuregulin-1 EGF-like domain. Briefly: binders of neuregulin-1 EGF-like domain, primary screen, biochemical, small-molecule microarray, 635 nm fluorescence (AID 1081).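 Also: binding of the protein to compounds printed on small-molecule microarray slides.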 The note with it: small-molecule microarray binding, higher = more signal.
The nature of experiment [8]: FRG1 promoter luciferase signal modulators, primary screen, FRG1 inhibition for FSHD, cell-based, C2C12 myotubes, firefly/Renilla luciferase, luminescence (AID 1084). The settings on record: higher = more signal, called active from +8 up or from −8 down.
A short description of experiment [9]: binders of probe aFST on microarray, primary screen, stem cell growth factor project, biochemical, small-molecule microarray, fluorescence 635/667 (AID 1086).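 Also: score merges 667 nm fluorescence with signal-to-noise of each printed compound spot.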 The settings on record: higher = more signal.
The nature of experiment [10]: binders of probe aHhip on microarray, primary screen, stem cell growth factor project, biochemical, small-molecule microarray, fluorescence 635/667 (AID 1087).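 Also: score merges spot fluorescence at 667nm with spot signal to noise ratio.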 The settings on record: higher = more signal.

Sequence of Neurogenic locus notch homolog protein 2 (Homo sapiens) (Q04721 whole entry, looked up, canonical isoform): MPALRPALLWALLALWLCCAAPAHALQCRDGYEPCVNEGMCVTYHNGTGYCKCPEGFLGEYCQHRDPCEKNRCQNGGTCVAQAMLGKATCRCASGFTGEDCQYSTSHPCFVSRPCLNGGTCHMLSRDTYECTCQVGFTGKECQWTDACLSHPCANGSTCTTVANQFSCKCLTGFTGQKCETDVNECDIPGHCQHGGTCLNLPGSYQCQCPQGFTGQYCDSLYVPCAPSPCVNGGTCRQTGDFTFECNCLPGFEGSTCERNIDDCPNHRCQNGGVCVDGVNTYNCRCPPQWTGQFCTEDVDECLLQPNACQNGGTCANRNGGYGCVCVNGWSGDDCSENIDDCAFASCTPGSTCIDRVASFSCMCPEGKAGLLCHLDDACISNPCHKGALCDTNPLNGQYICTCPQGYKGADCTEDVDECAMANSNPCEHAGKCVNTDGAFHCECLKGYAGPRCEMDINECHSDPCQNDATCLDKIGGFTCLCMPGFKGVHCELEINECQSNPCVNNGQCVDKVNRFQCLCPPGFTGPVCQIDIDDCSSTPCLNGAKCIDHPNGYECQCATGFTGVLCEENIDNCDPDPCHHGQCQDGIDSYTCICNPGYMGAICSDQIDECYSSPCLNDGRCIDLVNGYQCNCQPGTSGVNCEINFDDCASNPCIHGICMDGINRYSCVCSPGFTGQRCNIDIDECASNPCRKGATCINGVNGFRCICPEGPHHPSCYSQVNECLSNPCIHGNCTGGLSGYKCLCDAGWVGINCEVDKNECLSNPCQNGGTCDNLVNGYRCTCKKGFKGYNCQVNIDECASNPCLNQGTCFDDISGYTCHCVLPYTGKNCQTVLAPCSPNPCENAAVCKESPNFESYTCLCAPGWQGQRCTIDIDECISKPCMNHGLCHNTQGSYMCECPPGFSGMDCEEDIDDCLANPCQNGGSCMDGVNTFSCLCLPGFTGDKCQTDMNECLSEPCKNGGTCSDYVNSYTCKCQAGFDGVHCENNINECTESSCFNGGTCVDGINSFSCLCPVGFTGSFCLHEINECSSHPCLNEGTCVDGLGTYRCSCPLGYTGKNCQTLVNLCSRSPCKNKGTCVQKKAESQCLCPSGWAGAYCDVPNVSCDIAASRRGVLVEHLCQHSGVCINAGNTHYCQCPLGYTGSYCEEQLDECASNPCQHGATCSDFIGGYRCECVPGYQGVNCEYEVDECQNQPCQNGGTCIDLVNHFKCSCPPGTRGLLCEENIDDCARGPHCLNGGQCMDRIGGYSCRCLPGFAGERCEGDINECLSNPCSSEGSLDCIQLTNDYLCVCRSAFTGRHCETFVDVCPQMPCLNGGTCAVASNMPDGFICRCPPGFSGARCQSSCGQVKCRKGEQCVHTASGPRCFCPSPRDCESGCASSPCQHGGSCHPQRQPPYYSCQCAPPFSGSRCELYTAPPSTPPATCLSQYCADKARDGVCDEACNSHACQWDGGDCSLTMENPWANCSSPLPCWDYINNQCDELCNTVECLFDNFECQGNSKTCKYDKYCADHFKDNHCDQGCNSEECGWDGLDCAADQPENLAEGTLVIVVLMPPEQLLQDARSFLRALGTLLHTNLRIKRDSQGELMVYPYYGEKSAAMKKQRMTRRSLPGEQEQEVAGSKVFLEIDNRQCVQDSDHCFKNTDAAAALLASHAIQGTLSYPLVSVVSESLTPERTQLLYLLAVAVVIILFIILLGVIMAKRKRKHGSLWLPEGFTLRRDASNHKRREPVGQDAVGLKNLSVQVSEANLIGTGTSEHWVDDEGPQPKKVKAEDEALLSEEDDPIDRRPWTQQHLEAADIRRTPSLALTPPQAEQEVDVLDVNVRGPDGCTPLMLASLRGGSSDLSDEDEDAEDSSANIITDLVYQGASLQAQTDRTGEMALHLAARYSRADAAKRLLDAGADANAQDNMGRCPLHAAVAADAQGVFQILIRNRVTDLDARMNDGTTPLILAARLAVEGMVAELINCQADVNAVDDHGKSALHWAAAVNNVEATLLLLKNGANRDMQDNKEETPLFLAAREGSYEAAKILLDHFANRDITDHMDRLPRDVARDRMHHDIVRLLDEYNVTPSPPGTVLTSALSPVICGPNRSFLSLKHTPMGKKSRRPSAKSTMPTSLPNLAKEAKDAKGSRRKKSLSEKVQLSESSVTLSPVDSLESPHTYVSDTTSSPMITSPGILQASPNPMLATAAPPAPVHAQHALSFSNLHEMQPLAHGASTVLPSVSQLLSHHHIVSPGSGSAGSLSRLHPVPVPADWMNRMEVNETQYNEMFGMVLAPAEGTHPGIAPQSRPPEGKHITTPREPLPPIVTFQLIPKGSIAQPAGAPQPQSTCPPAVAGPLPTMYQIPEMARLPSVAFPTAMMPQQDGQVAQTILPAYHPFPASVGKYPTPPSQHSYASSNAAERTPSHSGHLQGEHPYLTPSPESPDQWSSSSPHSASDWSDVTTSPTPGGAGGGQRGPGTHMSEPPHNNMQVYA
Sequence of Pro-neuregulin-1, membrane-bound isoform (Homo sapiens) (Q02297 whole entry, looked up, the tested form may be a part, canonical isoform): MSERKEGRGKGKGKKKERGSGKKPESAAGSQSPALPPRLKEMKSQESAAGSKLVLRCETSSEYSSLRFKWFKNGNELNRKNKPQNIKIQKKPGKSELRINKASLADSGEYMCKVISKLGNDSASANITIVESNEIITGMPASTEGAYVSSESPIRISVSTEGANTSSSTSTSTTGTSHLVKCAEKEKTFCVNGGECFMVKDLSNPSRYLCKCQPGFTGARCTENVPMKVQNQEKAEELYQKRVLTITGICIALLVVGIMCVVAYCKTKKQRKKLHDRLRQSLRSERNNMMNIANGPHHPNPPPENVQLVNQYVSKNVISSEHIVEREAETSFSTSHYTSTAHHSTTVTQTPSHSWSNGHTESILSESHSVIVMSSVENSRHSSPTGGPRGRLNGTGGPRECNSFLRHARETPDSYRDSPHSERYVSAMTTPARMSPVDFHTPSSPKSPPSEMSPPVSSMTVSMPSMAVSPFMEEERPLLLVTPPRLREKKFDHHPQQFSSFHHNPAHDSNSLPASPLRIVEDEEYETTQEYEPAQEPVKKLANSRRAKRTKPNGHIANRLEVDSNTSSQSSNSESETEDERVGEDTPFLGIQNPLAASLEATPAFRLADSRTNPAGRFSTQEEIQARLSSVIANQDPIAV

Consider `NC(=O)[C@@H]1[C@H]2C(=O)O[C@H](c3ccccc3)[C@H](c3ccccc3)N2[C@H](c2ccc(OCCO)cc2)[C@@]12C(=O)Nc1ccc(C#CC3=CCCCC3)cc12`, for which the composite z-score is -0.342 in experiment [1]; 0.18 in experiment [2]; -0.125 in [3]; 1.18 in [4]; 1.23 in experiment [5]; 1.11 in experiment [6]. The composite z-score in [7] is 1.16; in experiment [9], 0.447; in experiment [10], -0.227. In addition, the z-score in experiment [8] is 1.15 (inactive).

Take `COc1ccc(NC(=O)O[C@H]2[C@H](OC(=O)c3cc4ccccc4[nH]3)[C@@H](OC(=O)c3cc4ccccc4[nH]3)[C@@H](OC)O[C@@H]2CO)cc1`: the composite z-score in experiment [1] was -0.147; in experiment [2] it was 0.0444; in [3], 0.0014; in experiment [4], 0.528; in experiment [5] it was 0.23; in experiment [6], 0.765. Also, the composite z-score in [7] amounted to 0.543; in experiment [9] it was 0.0417; in [10], 0.21. In addition, the z-score in [8] is 2.22 (inactive).

In the case of `C=CCNC(=O)[C@@H]1[C@H]2C(=O)O[C@H](c3ccccc3)[C@H](c3ccccc3)N2[C@H](c2ccc(OCCO)cc2)[C@@]12C(=O)N(C(=O)OCCOC)c1ccc(C#CCNC(N)=O)cc12`, the composite z-score in experiment [1] was 0.204; in [2], 0.672; in experiment [3], -0.0502; in [4] it was 0.399; in experiment [5], 1.25; in experiment [6], 0.748. Also, the results for the composite z-score in experiment [7], in experiment [9] and in experiment [10] were 1.1, 0.798 and -0.0994, respectively. The z-score in experiment [8] was 0.635 (inactive).

With `O=C1O[C@@H](c2ccccc2)[C@@H](c2ccccc2)N2[C@@H](c3ccccc3OCCO)[C@]3(C(=O)Nc4ccccc43)[C@@H](C(=O)O)[C@H]12`, the composite z-score is -0.229 in experiment [1]; -0.0324 in [2]; 0.0301 in experiment [3]; 0.551 in [4]; 0.522 in experiment [5]; 1.57 in [6]. The composite z-score in experiment [7] is 1.12; in [9], -0.0073; in experiment [10], 0.0524. Moreover, the z-score in experiment [8] is -1.84 (inactive).

As for `CCOC(=O)C1=CC[C@@H](c2ccc(C(F)(F)F)cc2)N(S(=O)(=O)c2ccc(C)cc2)[C@H]1c1ccccc1`, the composite z-score in experiment [1] was found to be 0.371; in [2], 1.4; in experiment [3] it was 0.0917; in [4], 0.599; in experiment [5], 1.38; in experiment [6], 1.3. For the same compound, the composite z-score in experiment [7] was 1.25; in [9] it was 1.04; in [10], -0.0296. Moreover, in experiment [8], the z-score is -0.364 (inactive).

Consider `CCOC(=O)C1=CC[C@@H](c2ccccc2)N(S(=O)(=O)c2ccc(C)cc2)[C@H]1c1ccc(CC)cc1`, for which the composite z-score is 0.114 in experiment [1]; -0.0251 in experiment [2]; -0.0056 in experiment [3]; 0.421 in experiment [4]; 1.4 in experiment [5]; 0.863 in experiment [6]. For the same compound, the values for the composite z-score in experiment [7], in [9] and in [10] were 1.06, 0.762 and -0.0618, respectively. In addition, in experiment [8], the z-score was -3.16 (inactive).

For the compound `Cc1ccc(S[C@]2(C(=O)NCC(C)C)CC(=O)N(Cc3cc(C(F)(F)F)cc(C(F)(F)F)c3)[C@@H]2c2ccc(CO)cc2)cc1`, the composite z-score in experiment [1] is 0.436; in experiment [2], -0.455; in [3], 0.047; in experiment [4], -0.272; in experiment [5] it was -0.598; in [6], 0.884. Moreover, the composite z-score was determined as 1.44 in experiment [7], 0.0031 in experiment [9] and 0.0749 in [10]. In experiment [8], the z-score was -0.775 (inactive).

Turning to `[N-]=[N+]=Nc1ccccc1[C@H]1OC(c2ccc(OCCCO)cc2)=N[C@@]1(Cc1ccccc1)C(=O)N1CCOCC1`, the composite z-score in [1] turned out to be 0.875; in experiment [2] it was 0.992; in experiment [3], 0.184; in experiment [4], 0.698; in experiment [5] it was 1.57; in [6], 1.84. Further, the composite z-score in [7] turned out to be 1.22; in experiment [9], 1.52; in [10], 0.0873. In addition, the z-score in [8] is -1.6 (inactive).

On to `C#CCOc1ccc(C[C@@H](C(=O)OC)N(CC#C)[C@@H](/C=C/C2CC2)[C@H](O)Cc2ccccc2)cc1`, for which the composite z-score in [1] was 0.282; in experiment [2], -1; in [3] it was -0.198; in experiment [4], -0.207; in experiment [5] it was -1.12; in experiment [6], -0.294. For the same compound, the composite z-score in experiment [7] was -0.0146; in [9], -0.353; in [10], -0.0994. Besides, in experiment [8], the z-score is -4.34 (inactive).

As for `COC(=O)[C@@]1(Cc2ccc(F)cc2)[C@H]2c3cc(C(=O)N(C)C)n(Cc4cc(C)n(C)n4)c3C[C@H]2CN1C(=O)c1ccccc1`, the composite z-score was 0.274 in [1]; 0.85 in experiment [2]; -0.19 in experiment [3]; 0.515 in experiment [4]; 1.61 in [5]; 1.66 in [6]. For the same compound, the composite z-score in experiment [7] is 1.29; in experiment [9], 0.967; in experiment [10], 0.0139. Moreover, the z-score in experiment [8] is 0.0894 (inactive).

For the compound `O=C1OCCC=C[C@H]2OC34C=CCN(CCN5CCOCC5)C(=O)[C@H]3N(CCCCCO)C(=O)[C@@H]4C12` (stereo not given in full), the composite z-score in [1] was -0.391; in [2], 1.84; in [3], -0.203; in [4], 0.0681; in experiment [5] it was -0.419; in [6] it was 1.06. Further, the composite z-score in [7] was 1.42; in [9] it was -0.324; in experiment [10], -0.0994. Besides, the z-score in experiment [8] is -0.521 (inactive).

On to `O=C1C2C=CC(C(O)COCc3ccccc3)N(Nc3ccc([N+](=O)[O-])cc3)C2C(=O)N1c1ccccc1` (stereo not given), for which the composite z-score in [1] was 0.0903; in [2], -0.58; in experiment [3] it was -0.0004; in experiment [4] it was 1.14; in [5] it was 1.57; in experiment [6], 0.661. The composite z-score in experiment [7] was 1.32; in [9], 1.44; in experiment [10], -0.145. Moreover, the z-score in [8] is 0.123 (inactive).
